Where “and” joins values, the source holds several entries; their conditions need not be identical. Identical values can stand only once. Hit rate of the full screen: of about 5,500 compounds, about 2,000 (36%) were called active. Not shown: some 18% with an inconclusive outcome. Rule as the data show it: active = normalized growth mostly below about 0.91 (no sharp cut-off); inconclusive = no clear call, values can overlap the other calls; inactive = mostly above about 0.92. The list shows a part of the results.
Assay: chemical genetic growth profiling, strain panel (AID 1159580);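 also: tested at 20 µM; growth read once vehicle control cultures reached saturation at 30 °C; 1 = growth at the plate median or of vehicle wells; lower values mean less growth of the strain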
Details: S. cerevisiae deletion strains, growth OD

Measured: normalized growth

O=c1[nH]cc(F)c(=O)[nH]1
active: locus YKL009W, strain mrt4, hits give low values 0.862 | locus YKL160W, strain elf1, hits give low values 0.671 | locus YKL190W, strain CNB1, hits give low values 0.858 | locus YKR001C, strain vps1, hits give low values 0.471 | locus YKR026C, strain gcn3, hits give low values 0.83 | locus YLL001W, strain dnm1, hits give low values 0.456 | locus YLL026W, hits give low values 0.588 | locus YLL041C, strain sdh2, hits give low values 0.849 | locus YLR027C, strain aat2, hits give low values 0.537 | locus YLR039C, strain RIC1, hits give low values 0.601 | locus YLR058C, strain SHM2, hits give low values 0.746 | locus YLR113W, strain HOG1, hits give low values 0.772 | locus YLR221C, strain rsa3, hits give low values 0.411 | locus YLR258W, strain gsy2, hits give low values 0.542 | locus YLR262C, strain YPT6 (second series), hits give low values 0.63 | locus YLR268W, strain sec22, hits give low values 0.726 | locus YLR320W, strain mms22, hits give low values 0.509 | locus YLR342W, strain FKS1 (second series), hits give low values 0.743 | locus YLR342W, strain FKS1, hits give low values 0.807 | locus YLR357W, strain rsc2, hits give low values 0.775 | locus YLR370C, strain arc18, hits give low values 0.562 | locus YLR371W, strain rom2, hits give low values 0.867 | locus YLR384C, strain iki3, hits give low values 0.809 | locus YLR418C, strain cdc73, hits give low values 0.819 | locus YML016C, strain PPZ1, hits give low values 0.864 | locus YML032C, strain rad52, hits give low values 0.642 | locus YML120C, strain ndi1, hits give low values 0.464 | locus YML124C, strain tub3, hits give low values 0.914 | locus YMR058W, strain fet3, hits give low values 0.562 | locus YMR125W, strain sto1, hits give low values 1.12 [resistant] | locus YMR129W, hits give low values 0.701 | locus YMR223W, strain ubp8, hits give low values 0.613 | locus YMR231W, strain pep5, hits give low values 0.793 | locus YNL067W, strain RPL9B, hits give low values 0.84 | locus YNL071W, strain lat1, hits give low values 0.698
inactive: locus YKL068W, hits give low values 0.995 | locus YKL085W, strain MDH1 (second series), hits give low values 0.965 | locus YKL085W, strain MDH1, hits give low values 0.965 | locus YKR091W, strain srl3, hits give low values 1.01 | locus YLR102C, strain apc9, hits give low values 0.943 | locus YLR262C, strain YPT6, hits give low values 0.647 | locus YLR330W, strain CHS5, hits give low values 0.966 | locus YMR078C, strain ctf18, hits give low values 0.994 | locus YMR205C, strain PFK2, hits give low values 0.919 | locus YMR263W, strain SAP30, hits give low values 0.957 and 1.01 | locus YMR307W, strain GAS1, hits give low values 0.901 and 0.99
